Screening results as filed in PubChem BioAssay.
aSyn UTR act: Activators via SNCA 5'UTR binding, MLPCN. alpha-synuclein 5'UTR reporter, activators screen. activity score, % (tested at 7.5 µM), hits read low. actives 7.1% (n = 300,000). AID 1814, 2009; in the data active = activity score below about -60%
The depositor's hits bear a star. The list is a sample of the results.

SMILES	aSyn UTR act
COc1cccc(NC(=O)c2cccc(OC)c2OC)c1	-168.0*
O=C(Nc1ccc2c(c1)OCCO2)c1cccc(Cl)c1	-225.2*
COc1cc(NC(=O)C(C)C)ccc1NC(=O)c1ccco1	-92.1*
COC(=O)c1ccc(NC(=O)Cc2ccccc2)cc1	-122.8*
CCCNC(=O)CCn1nc(-c2ccc(Cl)cc2)c2ccccc2c1=O	82.1
CC(=O)c1cccc(NC(=O)c2cc(C(C)C)on2)c1	-101.3*
COc1cc(SC)ccc1C(=O)NCC1CCCCC1	-67.2*
COc1ccc(C(=O)NCCn2ccc3ccccc32)cc1	-130.9*
Cc1ccc(CNc2nc(C)cs2)cc1	-112.1*
COc1ccc(NC(=O)c2ccco2)c([N+](=O)[O-])c1	-75.8*
O=C(OCc1nc2ccccc2s1)c1cnccn1	-133.5*
Cn1c(C(=O)Nc2ccccc2)cc2sccc21	-171.7*
CCc1ccc(NC(=O)COc2ccc(F)cc2C(=O)c2cnn(-c3ccccc3)c2)cc1	-130.1*
O=C1OC(c2ccccc2)=N/C1=C\N1CCCCC1	-151.6*
O/N=C(/CCc1ccccc1)c1ccc2c(c1)OCCO2	-119.8*
COc1ccc(NC(=O)n2ncc3c(C)cccc32)cc1	-88.4*
N#C/C(=C\c1cccs1)C(=O)Nc1nccs1	-74.6*
CC(C)c1c(O)cc(-c2ccncc2)n(-c2ccc(Cl)cc2)c1=O	37.1
N#CCC(=O)N/N=C/c1ccc(OCc2ccccc2)cc1	-66.5*
c1cncc(CSc2ccc(-c3ccc4c(c3)OCO4)nn2)c1	-109.1*
O=C(NC(=S)Nc1ccc(N2CCCCC2)cc1)c1ccc2c(c1)OCCO2	-124.8*
Cc1nn(C)c(=O)c(N)c1-c1cc(-c2ccc(Cl)c(Cl)c2)n[nH]1	-71.1*
Clc1ccc(-c2nc3ccccc3[nH]2)cn1	-63.4*
C/C(=N\NC(=O)c1ccc(CSc2nncn2C)cc1)c1cccs1	-62.1*
N#Cc1cnc2nc(SCc3ccccc3)nn2c1	-149.4*
SMILES	aSyn UTR act
CN1CCc2c(sc(/N=C/c3cccs3)c2C(N)=O)C1	-74.8*
COCCCNC(=O)Cn1nnc(-c2ccc(NC(=O)c3ccccc3F)cc2)n1	-95.4*
Cc1ccc(C(=O)Nc2ccc3c(c2)OCCO3)c(Cl)c1	79.7
O=C(/C=C/c1ccc(Br)cc1)NC(=O)c1ccccc1O	-161.5*
O=[N+]([O-])c1ccc(/C=N/Nc2ccccn2)cc1	-188.2*
CCn1cc(C(=O)Nc2ccc(Cl)cc2Cl)cn1	-71.8*
O=C(N/N=C\c1cn[nH]c1-c1ccccc1)c1cccnc1	-66.6*
Cc1oc(=O)c(NC(=O)c2ccccc2)cc1C(=O)c1ccccc1	-205.3*
Cc1ccc2sc3ccc(NC(=O)c4ccccc4Cl)cc3c(=O)c2c1	-109.1*
O=C(O)CCCn1c(O)c(C=C2N=c3ccccc3=N2)sc1=S	-88.9*
O=C(Nc1cccnc1)c1cn(-c2ccccc2)nc1-c1cccs1	-83.9*
Cc1ccc(NC(=O)C2CCCN(c3ncccn3)C2)c(C)c1 (stereo not drawn)	-78.5*
C#CCSc1nnc(-c2sc(-c3ccccc3)nc2C)n1C	-66.8*
Cc1cccc(C(=O)NC(=S)Nc2ccc(N3CCOCC3)cc2)c1	-65.7*
O=C(c1cc2ccccn2n1)N1CCN(Cc2ccccc2)CC1	-113.1*
CC1CCC/C(=N\NC(=O)Nc2ccccc2)C1 (stereo not drawn)	-141.6*
CCN(CC)CCCNC(=O)c1cc2c(=O)n(CC)c3ccccc3c2s1	-107.5*
CC(=O)Oc1ccccc1/C=C/c1nc2ccccc2c(=O)o1	65.6
Cc1ccc(NC(=O)c2ccccn2)c(Br)c1	-103.3*
C/C(=C\C(=O)c1ccccc1)Nc1ccc(N2CCOCC2)cc1	-63.1*
O=C(Nc1ccc2oc(-c3ccncc3)nc2c1)c1ccccc1F	-135.2*
Cc1ccc(C(=O)Nc2ccc(N3CCN(C)CC3)cc2)c(Cl)c1	-162.5*
O=C(Nc1nc2c(F)cccc2s1)c1ccco1	-121.0*
c1ccc(-c2nc(-c3nccc4ccccc34)oc2-c2ccccc2)cc1	-81.8*
Cn1nnc(NC(=O)c2ccc3ccccc3c2)n1	-62.8*
SMILES	aSyn UTR act
CCc1ccc(NCc2nc3ccccc3c(=O)[nH]2)cc1	-137.8*
COc1cc(CNC(C)c2ccccc2)cc(Br)c1OCc1ccc(F)cc1 (stereo not drawn)	58.7
O=c1c(Cl)c(N2CCN(c3ccc(F)cc3)CC2)cnn1-c1nc2ccccc2s1	-111.5*
COc1ccc(OC)c(NC(=O)/C=C/c2ccccc2[N+](=O)[O-])c1	-83.7*
COc1ccccc1N1CCN(Cc2cc(Br)c(O)c3ncccc23)CC1	77.0
O=C(Nc1cnn(Cc2ccccc2)c1)c1nc2ncccn2n1	-66.2*
Cc1ccc(-c2nnc(COC(=O)c3cccs3)o2)cc1	-63.9*
Cc1ccc(NC2=C/C(=N\S(=O)(=O)c3cccs3)c3ccccc3C2=O)c(C)c1	118.0
Nc1ccc2oc3ccc(N)cc3c(=O)c2c1	-102.8*
O=C(/C=C/c1ccccc1)c1ccc2c(c1)OCCCCO2	-197.6*
CN(C)c1ccc(C(=O)N/N=C/c2ccccn2)cc1	-84.7*
